Data published in article PMC4336329 (PLoS ONE, 2015).
About 14,000 (4.5%) of roughly 310,000 compounds showed an effect of 50% or more. Effects have a minus sign here. For the sample, strong results were picked, then their nearest neighbours and some compounds at random.

What follows are molecules tested against human ether-à-go-go-related gene (hERG) potassium channel (human, UniProt Q12809) (assay: primary screen, population patch clamp on CHO cells stably expressing hERG; higher = less effect of the substance).
human ether-à-go-go-related gene (hERG) potassium channel, sequence (Q12809 whole entry, looked up): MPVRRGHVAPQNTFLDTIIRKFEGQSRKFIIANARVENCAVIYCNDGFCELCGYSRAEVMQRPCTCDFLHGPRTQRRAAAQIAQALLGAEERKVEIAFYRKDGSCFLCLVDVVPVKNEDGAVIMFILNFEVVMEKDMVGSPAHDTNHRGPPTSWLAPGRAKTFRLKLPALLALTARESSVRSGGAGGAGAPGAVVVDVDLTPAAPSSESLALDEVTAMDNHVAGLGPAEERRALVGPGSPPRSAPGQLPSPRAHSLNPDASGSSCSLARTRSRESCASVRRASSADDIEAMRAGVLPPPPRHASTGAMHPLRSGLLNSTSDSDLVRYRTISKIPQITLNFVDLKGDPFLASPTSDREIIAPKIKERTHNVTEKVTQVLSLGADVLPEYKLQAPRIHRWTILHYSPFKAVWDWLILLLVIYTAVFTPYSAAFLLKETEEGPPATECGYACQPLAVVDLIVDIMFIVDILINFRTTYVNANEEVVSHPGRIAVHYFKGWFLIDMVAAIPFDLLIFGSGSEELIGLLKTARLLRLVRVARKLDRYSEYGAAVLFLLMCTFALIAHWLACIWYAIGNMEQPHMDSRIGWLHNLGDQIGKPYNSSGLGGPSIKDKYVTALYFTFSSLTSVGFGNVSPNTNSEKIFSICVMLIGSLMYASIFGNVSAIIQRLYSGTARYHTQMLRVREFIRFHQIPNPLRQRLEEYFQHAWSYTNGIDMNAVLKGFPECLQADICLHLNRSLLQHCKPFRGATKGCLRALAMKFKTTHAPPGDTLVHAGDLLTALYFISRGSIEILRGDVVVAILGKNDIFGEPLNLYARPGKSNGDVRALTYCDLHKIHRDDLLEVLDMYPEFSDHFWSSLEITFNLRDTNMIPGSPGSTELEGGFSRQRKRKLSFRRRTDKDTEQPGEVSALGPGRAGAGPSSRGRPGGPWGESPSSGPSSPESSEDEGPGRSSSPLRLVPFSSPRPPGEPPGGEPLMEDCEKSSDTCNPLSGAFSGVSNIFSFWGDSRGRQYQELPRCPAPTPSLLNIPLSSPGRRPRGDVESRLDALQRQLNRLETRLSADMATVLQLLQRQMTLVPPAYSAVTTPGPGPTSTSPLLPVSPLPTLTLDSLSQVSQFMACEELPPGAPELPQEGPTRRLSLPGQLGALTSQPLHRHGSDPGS
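Further: peak tail current of the secondary pulse compared with the same well before compound.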

Compound	hERG current change (%, negative = inhibition) at 10uM [%]
CC(C)(O)C#Cc1ccc(C(=O)N2CCN(c3ccc(F)cc3)CC2)cc1	-11.4
N#CC(c1ccc(Cl)nn1)c1c(F)cccc1Cl (stereo not drawn)	9.59
COc1ccc(NC(=O)CC2C(=O)N(c3cccc(OC)c3)C(=O)N2C2CCCCC2)cc1 (stereo not drawn)	13.4
CC(C)(C)C1CCC(=NNC(=O)C2COc3ccccc3O2)CC1 (stereo not drawn)	0.995
O=C(Nc1ccc(CN2CCOCC2)cc1)c1ccc(Br)cc1	3.54
Cc1ccc(C(c2nnnn2CCc2ccccc2)N2CCC(C)CC2)cc1.Cl (stereo not drawn)	13.8
O=c1ccnc(NCCc2ccccc2)[nH]1	12.7
Cc1cc(C)cc(NC(=O)CSc2nc3ccncc3[nH]2)c1	8.99
COc1ccc(C(=O)C2CCCN(Cc3cccn3-c3cccnc3)C2)cc1OC (stereo not drawn)	-62.9
Cn1cc(C(=O)N2CCCC(Nc3ccc(F)cc3)C2)c2ccccc21 (stereo not drawn)	-21.1
O=C(CSc1ccccc1)Nc1nccs1	-3.78
CCN1CCC(N2CCN(c3ccc(Cl)cc3)CC2)CC1	-18.8
COc1ccc(C(c2oc(CO)cc(=O)c2O)c2oc(CO)cc(=O)c2O)cc1OC	14.3
Cc1nc2ncnn2c(C)c1CCC(=O)N1CCOCC1	1.89
Cc1ccc(C(=O)Nc2nc(N)n(-c3ccccc3)n2)cc1	-0.817
COc1ccc(NC(=O)c2cc3ccccc3o2)cc1OC	-3.22
Cl.OC(CN1CCCCC1)CN(c1ccccc1)c1ccccc1 (stereo not drawn)	-63.2
O=C(NCC(=O)N(c1cnc2ccccc2c1)C(C(=O)NC1CCCC1)c1ccncc1)c1ccco1 (stereo not drawn)	8.74
CCCCCn1c(CN2CCN(CCO)CC2)nc2c1c(=O)n(C)c(=O)n2C	-17.9
CCN1CCN(c2cc3c(nn2)Oc2ccccc2N3C)CC1	-41.1

Compound	hERG current change (%, negative = inhibition) at 10uM [%]
CCOc1ccc(S(=O)(=O)N(CC)CC)cc1NC(=O)CSCc1c(C)noc1C	-67.2
CCCCCCCCCC[n+]1cccc(C(=O)N(CC)CC)c1.[Br-]	-0.215
CCOC(=O)C1CCN(CC(=O)Nc2c(C(=O)OC)[nH]c3ccc(Cl)cc23)CC1	-15
CCOc1ccc(NC(=O)Cn2nnc(C(=O)NCc3ccco3)c2N)cc1	15.1
COc1ccc(-n2c(SCC#N)nnc2-c2cccnc2)cc1	-34
Cc1sc2c(c1C)C(c1ccc(C(C)(C)C)cc1)=NCC(=O)N2CC(=O)Nc1nccs1	-17.9
CCOC(=O)c1cnn(CCOC(=O)C(C)(C)C)c1NC(=O)C(C)(C)C	12.8
CCCc1cc(=O)[nH]c(SCC(=O)N(CC)Cc2ccccc2)n1	7.9
CCN(CC)S(=O)(=O)c1cc(C(=O)Nc2cccnc2)ccc1Cl	-67.9
O=C1C2CC=CCC2C(=O)N1c1nc2n(n1)C(c1ccccc1)CC(c1ccccc1)N2 (stereo not drawn)	-52.6
CC(C)(C)[C@H]1C=C(C(=O)N2CCN(Cc3ccccc3)CC2)O[C@@H](OCc2ccc(CO)cc2)C1	-38.9
COc1ccc(C2(O)CCN(CCCCOc3ccccc3)CC2)cc1	-70.6
Cn1nc([N+](=O)[O-])nc1Oc1ccccc1	-5.63
CC(=O)Oc1ccc(/C=C(\NC(=O)c2ccco2)C(=O)Nc2ccc(C(C)=O)cc2)cc1	-26.2
COc1ccc(CN2CCN(c3ccc(F)cc3)CC2)c(OC)c1OC	-70.2
O=C(O)CCc1nc2cccnc2n1Cc1ccccc1	-24.6
COCCn1c(Cc2ccccc2)nnc1SCC(=O)Nc1cc(C)on1	-5.36
COc1cc(C)c(NC(=S)Nc2ccc(Cl)c(Cl)c2)cc1OC	5.06
CCCCN(c1ccccc1)S(=O)(=O)c1cccc(C(=O)O)c1	5.27
O=c1[nH]c(/C=C/c2ccccc2)c([N+](=O)[O-])c(=O)[nH]1	5.45

Compound	hERG current change (%, negative = inhibition) at 10uM [%]
c1ccc(CCn2nnnc2C(c2cccnc2)N2CCN(c3nc4ccccc4s3)CC2)cc1 (stereo not drawn)	-58.7
CC1(C)COC(c2coc3ccccc3c2=O)OC1	3.85
O=C(CSc1ccc([N+](=O)[O-])cc1)Nc1cccc(S(=O)(=O)Nc2ccccc2F)c1	-74.4
COc1ccc(CC(=O)N/N=C/c2cccn2-c2ccc([N+](=O)[O-])cc2)cc1OC	-37.9
COC(=O)C1=C(C)N(c2ccc(Br)cc2)C(=O)/C1=C\c1ccco1	2.22
CC(OC(=O)c1ccc(O)cc1)C(=O)Nc1nc(-c2ccccc2)cs1 (stereo not drawn)	-17.8
CCOc1ccc(S(=O)(=O)N(C)CC(=O)NCc2ccc3c(c2)OCO3)cc1	-64.4
O=[N+]([O-])c1cc(S(=O)(=O)NCCN2CCOCC2)ccc1Sc1nnnn1-c1ccccc1	-24.6
N=c1c(C(=O)NCc2ccc3c(c2)OCO3)cc2c(=O)n3ccccc3nc2n1Cc1cccnc1	-80.4
COc1ccc(S(=O)(=O)N=C2C=C(C)C(=O)C(C)=C2)cc1	-8.48
CC1CCCN(CC(O)COc2ccc3c(c2)OCO3)C1.Cl (stereo not drawn)	-15.1
Nc1nnc(CSCc2ccc(Cl)cc2Cl)s1	0.235
CCC(=O)N(CCc1ccc(OC)c(OC)c1)Cc1cc2ccc(C)cc2n2nnnc12	-76.8
CC(=O)N1CCN(C(=S)c2ccc([N+](=O)[O-])cc2)CC1	-3.4
CC(C)c1ccc2oc(=O)cc(CN3CCN(Cc4ccccc4)CC3)c2c1	17.5
CCn1c(CNc2cccc(Cl)c2)nnc1SCC(=O)OC1CCCCC1	-25
CS(=O)(=O)c1ccc(Cl)c(NC(=O)C2CC(=O)N(Cc3ccco3)C2)c1 (stereo not drawn)	9.79
CCOC(=O)c1[nH]c2ccc(Br)cc2c1NC(=O)CNC	-7.67
CC(NC(=O)C1CCC(=O)N1Cc1ccccc1Cl)c1ccccc1 (stereo not drawn)	12.8
Cc1nn(C(C)C(=O)NC(C)CCc2ccccc2)c(=O)c2cc3occc3n12 (stereo not drawn)	-13.7
